Values without a mark were called inactive. Results filed as inconclusive are left out. Calls of active or inactive are those of the source. Unless noted, calls follow the shape of the full dose curve.

Experiment [1] can be described thus: Nuclear factor erythroid 2-related factor 2/antioxidant responsive element (Nrf2/ARE) small molecule agonists: qHTS cell viability counter screen in human keratinocytes (AID 1919968; active = well fitted curve in the direction sought with a large enough effect in the repeat runs; an effect the other way counts as inactive or inconclusive; also: nearly all actives have a fitted effect of over 55% in size). The procedure, abridged: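 Viability counter-screen: KeratinoSens reporter cells, DMSO-delivered compounds, 23 h at 37 C, CellTiter-Fluor fluorescence.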
A general note: qHTS replaces the single test concentration by a dilution series.

Experiment [2] is described as follows: Nuclear factor erythroid 2-related factor 2/antioxidant responsive element (Nrf2/ARE) small molecule agonists: luciferase reporter gene qHTS assay in human keratinocytes (AID 1919969). Also: nearly all actives have a fitted effect of over 35% in size.
For experiment [3], the target named is Gonadotropin-releasing hormone receptor (Homo sapiens) (UniProt P30968). Kind of experiment: Human gonadotropin-releasing hormone receptor (GnRHR) small molecule agonists, calcium flux assay in GnRHR-HEK293 cells (AID 1920063). Also: nearly all actives have a fitted effect of over 35% in size. The procedure, abridged:
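Tox21-format agonist screen using human GnRHR-expressing HEK293 cells and a fluorescent calcium dye; kinetic 3-min fluorescence reading after compound addition, 15-point concentration series run in triplicate.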

The target of experiment [4] is KiSS-1 receptor (Homo sapiens) (UniProt Q969F8). Kind of experiment: Human kisspeptin (KISS1R) small molecule agonists, calcium flux assay in KISS1R-HEK293 cells (AID 1920064; active = well fitted curve in the direction sought with a large enough effect in the repeat runs; an effect the other way counts as inactive or inconclusive). The procedure, abridged: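 Intracellular calcium mobilization in KISS1R-HEK293 cells was recorded by fluorescence (Ex/Em 480/540) for 3 min following compound addition to cells pre-loaded 1 h with calcium dye.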
Sequence of KiSS-1 receptor (Homo sapiens) (Q969F8 whole entry, looked up): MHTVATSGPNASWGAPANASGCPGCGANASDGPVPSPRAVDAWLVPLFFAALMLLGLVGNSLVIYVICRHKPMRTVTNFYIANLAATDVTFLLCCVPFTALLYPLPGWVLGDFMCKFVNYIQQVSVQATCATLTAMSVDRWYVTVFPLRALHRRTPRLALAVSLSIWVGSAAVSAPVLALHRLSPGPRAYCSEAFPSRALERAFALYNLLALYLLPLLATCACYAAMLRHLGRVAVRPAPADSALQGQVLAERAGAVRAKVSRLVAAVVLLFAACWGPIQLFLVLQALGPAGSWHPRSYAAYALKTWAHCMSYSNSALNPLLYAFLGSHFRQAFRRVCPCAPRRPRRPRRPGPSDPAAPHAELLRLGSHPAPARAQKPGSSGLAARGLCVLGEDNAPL

Experiment [5] can be described thus: p53 small molecule agonists, cell-based qHTS assay with human liver microsomes (AID 1963577). The procedure, abridged: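 Compounds act here after metabolic activation: human liver microsomes and NADPH, both at 0.5 mg/mL final, were co-added to p53RE-bla cells. Incubation ran 16 h at 37 C, followed by LiveBLAzer detection.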
A short description of experiment [6]: p53 small molecule agonists, cell-based qHTS assay with rat liver microsomes (AID 1963578). The procedure, abridged:
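Read-out is beta-lactamase reporter fluorescence (LiveBLAzer, 2 h, room temperature, dark) in p53RE-bla cells treated 16 h at 37 C with compound, rat liver microsomes and NADPH, both 0.5 mg/mL final.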

Experiment [7] in a line: p53 small molecule agonists, cell-based qHTS assay with human liver microsomes: qHTS cell viability counter screen (AID 1963579). Also: nearly all actives have a fitted effect of over 45% in size. The procedure, abridged:
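Cells carrying the p53 response-element beta-lactamase reporter are treated for 16 h at 37 C with test compounds in the presence of human liver microsomes and NADPH (both 0.5 mg/mL final); ATP-based CellTiter-Glo luminescence then reports viability.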

Experiment [8] in a line: p53 small molecule agonists, cell-based qHTS assay with rat liver microsomes: qHTS cell viability counter screen (AID 1963580). Also: nearly all actives have a fitted effect of over 45% in size. The procedure, abridged: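 In HCT-116 cells carrying a p53 response element-bla reporter, compounds were metabolically activated in situ by rat liver microsomes with NADPH over 16 h. Cell ATP content then served as the cytotoxicity measure.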
Experiment [9] is described as follows: p53 small molecule agonists, cell-based qHTS assay (AID 1963582; active = well fitted activation curve with a large enough effect in the signal ratio in the repeat runs, not every such curve was filed as active; the % refers to the signal ratio). The procedure, abridged: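 Agonist activity was scored from beta-lactamase FRET fluorescence in p53RE-bla cells treated 16 h at 37 C with compounds in DMSO, substrate incubation being 2 h at room temperature.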
Experiment [10] has as its target 5-hydroxytryptamine receptor 2A (Homo sapiens) (UniProt P28223). The experiment in a line: 5-hydroxytryptamine receptor 2A (HTR2A) small molecule antagonists, cell-based qHTS assay (AID 1963586). Also: nearly all actives have a fitted effect of over 45% in size. Also: potency is read from the fitted curve at half-maximal effect. The procedure, abridged:
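Antagonist-mode intracellular calcium assay: DOI (4 nM) added after 5 min compound pre-incubation at room temperature to dye-loaded HTR2A-CHO cells. Fluorescence followed for 3 min, sampled every second.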

For experiment [11] the target is unchanged. The experiment in a line: 5-hydroxytryptamine receptor 2A (HTR2A) small molecule agonists, cell-based qHTS assay (AID 1963587). Also: nearly all actives have a fitted effect of over 30% in size. The procedure, abridged:
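HTR2A-CHO cells, plated 18 h at 37 C/5% CO2, dye-loaded 1 h at 37 C; compounds in DMSO added by pin tool (agonist mode). Intracellular calcium flux read as kinetic fluorescence on FDSS over 2 min at 1 s intervals.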

Experiment [12] has as its target Muscarinic acetylcholine receptor M1 (Homo sapiens) (UniProt P11229). Kind of experiment: Cholinergic receptor muscarinic 1 (CHRM1) small molecule agonists, cell-based qHTS assay (AID 1963589). Also: nearly all actives have a fitted effect of over 35% in size. The procedure, abridged:
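Stable CHRM1-CHO cells (human receptor) were incubated 18 h, dye-loaded for 1 h at 37 C and exposed to test compounds for agonist activity, with calcium-dependent fluorescence followed kinetically.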

Experiment [13] is described as follows: cAMP Responsive Elements (CRE) small molecule agonists, cell-based qHTS assay (AID 1963590). The procedure, abridged:
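FRET-based beta-lactamase readout (LiveBLAzer B/G, 2 h RT) quantified CRE activation in HEK 293T CRE-bla cells after 3 h treatment with DMSO-dissolved compounds.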

A short description of experiment [14]: cAMP Responsive Elements (CRE) small molecule antagonists, cell-based qHTS assay (AID 1963591; active = well fitted inhibition curve with a large enough effect in the signal ratio in the repeat runs, not every such curve was filed as active; the % refers to the signal ratio). The procedure, abridged:
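qHTS in CRE-bla HEK 293T cells: compound in DMSO, then 0.25 uM NKH477 (final), 3 h at 37 °C/5% CO2; beta-lactamase FRET read-out after 2 h substrate incubation.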

Experiment [15] addresses Beta-2 adrenergic receptor (Homo sapiens) (UniProt P07550). The experiment in a line: Adrenergic beta2 receptor (ADRB2) small molecule antagonists, cell-based qHTS assay (AID 1963592). Also: series mostly up to about 92 µM; nearly all actives have a fitted effect of over 50% in size. The procedure, abridged:
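Cells (CHO, stable ADRB2 overexpression) incubated 18-20hr at 37C; compounds added from DMSO; agonist mix (1nM isoproterenol, 100uM IBMX, 25uM Ro-20-1724) added; 0.5hr RT; d2-cAMP and anti-cAMP-cryptate added; 1hr RT; 665/615 nm read.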

The target in experiment [16] is D(2) dopamine receptor (Homo sapiens) (UniProt P14416). Kind of experiment: Dopamine D2 receptor (DRD2) small molecule agonists, cell-based qHTS assay (AID 1963594). Also: nearly all actives have a fitted effect of over 35% in size. The procedure, abridged: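 HEK293 cells stably expressing DRD2 were cultured 24 h at 37 C, then given Ro20-1724 (0.1 mM final) and compounds for 10 min at room temperature. NKH477 (200nM) was then added for 30 min. cAMP was read by HTRF.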
Sequence of D(2) dopamine receptor (Homo sapiens) (P14416 whole entry, looked up): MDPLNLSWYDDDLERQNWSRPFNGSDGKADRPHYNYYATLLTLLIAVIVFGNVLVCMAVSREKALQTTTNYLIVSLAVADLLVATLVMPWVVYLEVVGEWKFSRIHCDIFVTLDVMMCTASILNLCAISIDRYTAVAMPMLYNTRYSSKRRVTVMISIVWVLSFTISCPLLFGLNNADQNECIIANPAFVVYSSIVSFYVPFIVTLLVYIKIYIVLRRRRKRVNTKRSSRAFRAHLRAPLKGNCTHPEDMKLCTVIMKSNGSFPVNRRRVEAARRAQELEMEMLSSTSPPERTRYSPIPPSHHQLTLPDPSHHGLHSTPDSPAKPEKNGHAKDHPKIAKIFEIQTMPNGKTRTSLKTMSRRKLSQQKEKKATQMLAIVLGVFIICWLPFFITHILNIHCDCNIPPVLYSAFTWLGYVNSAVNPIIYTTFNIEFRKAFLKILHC

Experiment [17] has the same target. The experiment in a line: Dopamine D2 receptor (DRD2) small molecule antagonists, cell-based qHTS assay (AID 1963595; active = well fitted inhibition curve with a large enough effect in the signal ratio in the repeat runs, with a control signal flat; the % refers to the signal ratio; also: potency is read from the fitted curve at half-maximal effect). The procedure, abridged:
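Stable D2 receptor HEK293 line, 24 h after seeding. Compound preincubated 10 min, then quinpirole (12 nM) with forskolin analogue NKH477 (200 nM), 30 min, room temperature. Detection by time-resolved FRET of cAMP.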

The nature of experiment [18]: p53 small molecule agonists, cell-based qHTS assay: qHTS cell viability counter screen (AID 1963581). Also: nearly all actives have a fitted effect of over 45% in size. The procedure, abridged:
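Compounds are pinned onto HCT-116 p53RE-bla cells and left 16 h at 37 C. Following the reporter FRET read, ATP is quantified by CellTiter-Glo luminescence after 30 min at room temperature.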

Experiment [19] deals with Muscarinic acetylcholine receptor M1 (Homo sapiens) (UniProt P11229). Kind of experiment: Cholinergic receptor muscarinic 1 (CHRM1) small molecule antagonists, cell-based qHTS assay (AID 1963588). Also: nearly all actives have a fitted effect of over 40% in size. The procedure, abridged: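 CHRM1-CHO calcium-flux assay, antagonist mode. Cells were seeded 18 h, dye-loaded 1 h at 37 C and given compound for 5 min at RT, then acetylcholine was added at 50nM. FDSS fluorescence was read 3 min; 15 concentrations, three runs.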
Sequence of Muscarinic acetylcholine receptor M1 (Homo sapiens) (P11229 whole entry, looked up): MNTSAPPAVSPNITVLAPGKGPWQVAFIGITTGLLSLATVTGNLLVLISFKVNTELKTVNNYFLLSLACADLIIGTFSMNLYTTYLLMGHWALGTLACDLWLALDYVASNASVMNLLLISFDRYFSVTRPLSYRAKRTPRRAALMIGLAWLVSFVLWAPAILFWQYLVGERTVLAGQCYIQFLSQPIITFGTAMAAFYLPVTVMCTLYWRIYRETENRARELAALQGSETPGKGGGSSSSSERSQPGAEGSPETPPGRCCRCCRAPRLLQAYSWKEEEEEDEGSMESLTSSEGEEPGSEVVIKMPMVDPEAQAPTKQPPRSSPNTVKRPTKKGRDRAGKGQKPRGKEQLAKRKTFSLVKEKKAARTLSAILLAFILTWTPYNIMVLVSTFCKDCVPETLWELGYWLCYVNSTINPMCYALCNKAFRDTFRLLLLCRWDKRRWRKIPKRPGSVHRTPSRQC

Sequence of Beta-2 adrenergic receptor (Homo sapiens) (P07550 whole entry, looked up): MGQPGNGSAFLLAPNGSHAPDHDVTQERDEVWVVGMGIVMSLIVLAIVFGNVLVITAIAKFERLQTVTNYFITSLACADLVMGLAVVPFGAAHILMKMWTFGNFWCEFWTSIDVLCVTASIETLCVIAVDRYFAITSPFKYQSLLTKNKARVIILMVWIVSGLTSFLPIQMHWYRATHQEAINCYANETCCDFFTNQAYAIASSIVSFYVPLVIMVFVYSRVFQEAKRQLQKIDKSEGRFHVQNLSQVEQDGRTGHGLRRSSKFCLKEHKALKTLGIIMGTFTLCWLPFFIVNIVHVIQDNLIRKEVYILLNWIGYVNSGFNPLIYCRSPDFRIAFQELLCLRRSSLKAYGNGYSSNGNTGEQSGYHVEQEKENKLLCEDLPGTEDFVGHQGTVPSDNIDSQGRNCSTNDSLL
Sequence of Gonadotropin-releasing hormone receptor (Homo sapiens) (P30968 whole entry, looked up): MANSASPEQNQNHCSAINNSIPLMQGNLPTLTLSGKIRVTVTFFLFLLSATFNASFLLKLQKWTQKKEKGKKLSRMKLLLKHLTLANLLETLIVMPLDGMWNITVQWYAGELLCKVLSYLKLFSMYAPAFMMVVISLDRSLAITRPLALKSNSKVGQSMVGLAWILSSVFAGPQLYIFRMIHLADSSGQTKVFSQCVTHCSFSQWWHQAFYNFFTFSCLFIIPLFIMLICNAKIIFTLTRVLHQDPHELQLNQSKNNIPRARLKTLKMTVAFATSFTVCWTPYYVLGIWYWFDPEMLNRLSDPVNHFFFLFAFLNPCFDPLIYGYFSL
Sequence of 5-hydroxytryptamine receptor 2A (Homo sapiens) (P28223 whole entry, looked up): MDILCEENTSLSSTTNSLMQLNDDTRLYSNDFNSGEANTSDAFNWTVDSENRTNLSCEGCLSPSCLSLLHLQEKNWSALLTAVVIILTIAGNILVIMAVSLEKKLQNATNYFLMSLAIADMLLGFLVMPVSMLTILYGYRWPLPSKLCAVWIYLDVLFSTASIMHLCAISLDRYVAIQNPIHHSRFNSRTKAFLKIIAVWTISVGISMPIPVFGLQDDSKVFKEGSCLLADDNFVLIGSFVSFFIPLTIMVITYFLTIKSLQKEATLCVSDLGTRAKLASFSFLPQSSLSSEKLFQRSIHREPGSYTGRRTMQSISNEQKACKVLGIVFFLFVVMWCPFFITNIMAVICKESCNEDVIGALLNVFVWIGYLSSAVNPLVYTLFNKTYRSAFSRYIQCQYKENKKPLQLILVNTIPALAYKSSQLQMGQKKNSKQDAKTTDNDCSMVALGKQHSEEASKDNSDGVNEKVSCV

Turning to `CN(C)CCOCCN(C)CCO`, the Potency result in experiment [1], in [2], in experiment [3], in experiment [5], in experiment [6] and in [7] was “inactive” each time. Also, the Potency result in experiment [8], in experiment [9], in experiment [10], in experiment [11], in experiment [12] and in experiment [13] was “inactive” each time. Also, the Potency entry in [14], in experiment [15], in [16] and in [17] was “inactive” throughout. The outcome in experiment [4] was inactive.
Consider `COc1ccc(C(=O)Nc2nc3ccccc3c(NCc3ccccc3)c2C#N)cc1`, for which the Potency entry in experiment [1], in experiment [2], in [3], in experiment [5], in [6] and in experiment [8] was “inactive” in each case. Further, the Potency entry in experiment [18], in experiment [9], in experiment [10], in experiment [11], in experiment [19] and in experiment [12] was “inactive” in each case. The Potency result in experiment [16] and in [17] was “inactive” each time. In addition, in [4], the outcome was inactive.
Consider `CC1=CC(=O)CC(C)(C)C1(O)/C=C/C(C)=C\C(=O)O` (stereo not given), for which the Potency result in [1], in [2], in experiment [3], in experiment [6], in experiment [7] and in experiment [8] was “inactive” each time. For the same compound, the Potency entry in experiment [18], in experiment [9], in experiment [10], in experiment [11], in [19] and in experiment [12] was “inactive” throughout. The Potency result in experiment [13], in experiment [15], in [16] and in [17] was “inactive” each time. The outcome in [4] was inactive.
In the case of `CCCCCCCCOS(=O)(=O)O`, the Potency entry in experiment [1], in experiment [2], in experiment [3], in [5], in [6] and in experiment [7] was “inactive” throughout. Besides, the Potency entry in [8], in [10], in experiment [11], in experiment [19], in experiment [12] and in [13] was “inactive” each time. For the same compound, the Potency result in experiment [15] and in experiment [16] was “inactive” in each case. Further, the result in experiment [4] was inactive.
With `CC(C)Cc1ccc(C(C)C(=O)OCc2ccccn2)cc1` (stereo not given), the Potency result in [1], in experiment [2], in experiment [3], in experiment [6], in [7] and in experiment [8] was “inactive” in each case. Moreover, the Potency result in [18], in experiment [9], in experiment [11], in [12], in experiment [13] and in experiment [15] was “inactive” in each case. Also, in experiment [17], the Potency entry is “inactive”. Also, the result in [4] was inactive. In addition, in experiment [10], the Potency is 2050 nM (active).
Turning to `CCc1cc(Cl)c(OC)c(C(=O)NC[C@@H]2CCCN2CC)c1O`, the Potency entry in experiment [1], in experiment [2], in experiment [3], in experiment [5], in experiment [6] and in experiment [7] was “inactive” throughout. The Potency entry in experiment [8], in experiment [9], in experiment [19], in experiment [12], in experiment [13] and in [14] was “inactive” throughout. Besides, in experiment [16], the Potency entry is “inactive”. Also, the outcome in [4] was inactive. The Potency in [17] is 3.3 nM (active).
Consider `CC(C)C/C=C(\C=O)c1ccccc1`, for which the Potency result in experiment [1], in [2], in experiment [3], in experiment [5], in experiment [6] and in [7] was “inactive” each time. Besides, the Potency result in [8], in experiment [9], in [11], in experiment [12], in [13] and in experiment [14] was “inactive” in each case. In addition, the Potency entry in [15], in experiment [16] and in experiment [17] was “inactive” throughout. Also, in [4], the outcome was inactive.
